tested on: T1, MST2; conditions: concentration: 1 μM, replicates: in singlicate; n = 1
T1 construct: gene STK3
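Also: KINOMEscan kinase panel screen.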

`COc1ccc(Nc2nccc(N3CCC(NC(=O)C(C)c4ccc(Cl)cc4)CC3)n2)cc1` (stereo not shown) [GSK1379812] and `COc1cccc(CNC(=O)NC2CCN(c3ccnc(Nc4ccc(F)cc4)n3)C2)c1` (stereo not shown) [GSK1379723] are the same in “%Inh” value: 0% for the first, 0% for the second.

`CCc1ccc(-c2ccc3c(c2)-c2n[nH]cc2S(=O)(=O)N3C)cc1` and `CN1c2ccc(-c3ccc(C(N)=O)cc3)cc2-c2[nH]ncc2S1(=O)=O` are the same in “%Inh” value: 0% for the first, 0% for the second.

Going from `CC(=O)c1c(C)c2cnc(Nc3ccc(N4CCNCC4)cn3)nc2n(C2CCCC2)c1=O` to `Cn1cncc1C(=O)NC1CCN(c2ccnc(Nc3ccc(F)cc3)n2)C1` (stereo not shown) [GSK1379717], the “%Inh” value rises from 0% to 34%.

`CNc1cc(-c2ccc3c(N)n[nH]c3c2)nc(N)n1` [GSK2224810] and `COc1ccc(-c2coc3ccc(-c4nnc(C)o4)cc23)cc1` are the same in “%Inh” value: 0% for the first, 0% for the second.

Going from `Cc1ccc(NC(=O)Nc2ccccc2F)cc1-c1ccc(C(=O)Nc2ccncc2)cc1` [GSK1398477] to `COC(=O)C(NC(=O)NC1CCN(c2ccnc(Nc3ccc(F)cc3)n2)C1)c1ccccc1` (stereo not shown) [GSK1379712], the “%Inh” value rises from 7% to 28%.

Going from `O=C(Nc1n[nH]c2nc(-c3ccco3)c(Br)cc12)C1CCN(Cc2ccccc2)C1.O=C(O)[C@H](O)[C@@H](O)C(=O)O` (stereo not shown) [SB-742034] to `FC(F)(F)c1ccccc1-c1cc(-c2c[nH]nc2-c2ccccn2)ccn1` [GW679396], the “%Inh” value falls from 46% to 0%.

With `COc1nccc(-c2c(-c3ccc(F)cc3)ncn2CCCN2CCOCC2)n1` [SB-282852] the “%Inh” value was 22%.
